# Measles inh: inhibitors of measles virus growth in cells, primary screen, measles RdRp inhibitor project, cell-based, single point, HTS | infected Vero cells, GFP fluorescence, 64 h; stronger effect = lower value | 33,000 compounds, 0.1% hits | z-score (concentration not given with the values) | AID 745, 2007; in the data active = z-score below about -3
# * marks the source's active call; other numbers are inactive results. The entries come from a sample that favours hits as a whole.
SMILES,Measles inh
CCCCOC(=O)c1ccccc1N1C(=O)C2C3CCC(C3)C2C1=O (centres undefined),-0.03
c1ccc(N2CCN(C3CCN(Cc4ccccn4)CC3)CC2)cc1,-0.62
CC1CCC(C(=O)NC(C(=O)Nc2ccc(C(C)C)cc2)C(C)C)CC1 (centres undefined),-0.83
Cc1ccc(-c2ccc(CCC(=O)O)n2-c2ccc(C)cc2)cc1,1.6
C=C1CSc2nc(=O)c3c4c(sc3n21)CCC4,-3.1*
CCc1ccc(OCc2nc(-c3cccc([N+](=O)[O-])c3)no2)cc1,-0.56
COC(=O)c1ccccc1N1C(=O)C2C3CCC(C3)C2C1=O (centres undefined),-3.7*
COc1ccc(CSc2nnc(C)c(=O)[nH]2)cc1,-0.08
COc1ccc(C(F)(F)F)cc1NC(=O)c1sc2nc(-c3ccc(OC)c(OC)c3)ccc2c1N,0.86
O=C(NCCOc1ccccc1)c1cc(-c2ccccc2)nc2ccc(I)cc12,1.3
CCOc1cc2[nH]c(=S)n(Cc3ccc(C(=O)NC(C)C)cc3)c(=O)c2cc1OCC,-0.05
Cc1ccc(NC(=O)C2CCN(S(=O)(=O)c3cccc4cccnc34)CC2)cc1Cl,1
COCc1nc2ccccc2n1CCOc1ccccc1C,-3.4*
Cc1c(CC(C)C)c(=O)oc2cc(OCc3ccccc3)ccc12,-0.76
CCOC(=O)c1ccc(NC(=O)c2cc(C(=O)OC)cc([N+](=O)[O-])c2)cc1,0.43
COc1ccc(Cl)cc1NS(=O)(=O)c1cnc[nH]1,0.18
O=C1C2C3CCC(C3)C2C(=O)N1c1ccccc1F (centres undefined),-0.46

# Compound activity (PubChem BioAssay)
